Among the data in PubChem BioAssay are inhibition values, retold here.

A word on the inhibition: it is the drop in the measured response relative to a control, in per cent.

Unmarked numbers belong to inactive results. Calls of active or inactive are those of the source. Rule as the data show it, unless noted: active = inhibition above about 33%; inactive = the rest.

The target of experiment [1] is Nuclear receptor coactivator 1 (Homo sapiens) (UniProt Q15788). As to the kind of experiment: SRC1 coactivator transcriptional activity inhibitors, confirmation, cell-based, luminescence, quadruplicate (AID 588820;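 active = mean inhibition above 46.68%, the untreated control wells mean plus 3 SD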;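 also: 0% = DMSO wells and 100% = gossypol 36 µM treated wells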). Conditions: HEK293 GAL4-SRC1 luciferase reporter, at 3.6 µM, stronger effect = higher value. On the technique in general: A reporter such as luciferase makes a cellular process visible.
Sequence of Nuclear receptor coactivator 1 (Homo sapiens) (Q15788 whole entry, looked up, the tested form may be a part): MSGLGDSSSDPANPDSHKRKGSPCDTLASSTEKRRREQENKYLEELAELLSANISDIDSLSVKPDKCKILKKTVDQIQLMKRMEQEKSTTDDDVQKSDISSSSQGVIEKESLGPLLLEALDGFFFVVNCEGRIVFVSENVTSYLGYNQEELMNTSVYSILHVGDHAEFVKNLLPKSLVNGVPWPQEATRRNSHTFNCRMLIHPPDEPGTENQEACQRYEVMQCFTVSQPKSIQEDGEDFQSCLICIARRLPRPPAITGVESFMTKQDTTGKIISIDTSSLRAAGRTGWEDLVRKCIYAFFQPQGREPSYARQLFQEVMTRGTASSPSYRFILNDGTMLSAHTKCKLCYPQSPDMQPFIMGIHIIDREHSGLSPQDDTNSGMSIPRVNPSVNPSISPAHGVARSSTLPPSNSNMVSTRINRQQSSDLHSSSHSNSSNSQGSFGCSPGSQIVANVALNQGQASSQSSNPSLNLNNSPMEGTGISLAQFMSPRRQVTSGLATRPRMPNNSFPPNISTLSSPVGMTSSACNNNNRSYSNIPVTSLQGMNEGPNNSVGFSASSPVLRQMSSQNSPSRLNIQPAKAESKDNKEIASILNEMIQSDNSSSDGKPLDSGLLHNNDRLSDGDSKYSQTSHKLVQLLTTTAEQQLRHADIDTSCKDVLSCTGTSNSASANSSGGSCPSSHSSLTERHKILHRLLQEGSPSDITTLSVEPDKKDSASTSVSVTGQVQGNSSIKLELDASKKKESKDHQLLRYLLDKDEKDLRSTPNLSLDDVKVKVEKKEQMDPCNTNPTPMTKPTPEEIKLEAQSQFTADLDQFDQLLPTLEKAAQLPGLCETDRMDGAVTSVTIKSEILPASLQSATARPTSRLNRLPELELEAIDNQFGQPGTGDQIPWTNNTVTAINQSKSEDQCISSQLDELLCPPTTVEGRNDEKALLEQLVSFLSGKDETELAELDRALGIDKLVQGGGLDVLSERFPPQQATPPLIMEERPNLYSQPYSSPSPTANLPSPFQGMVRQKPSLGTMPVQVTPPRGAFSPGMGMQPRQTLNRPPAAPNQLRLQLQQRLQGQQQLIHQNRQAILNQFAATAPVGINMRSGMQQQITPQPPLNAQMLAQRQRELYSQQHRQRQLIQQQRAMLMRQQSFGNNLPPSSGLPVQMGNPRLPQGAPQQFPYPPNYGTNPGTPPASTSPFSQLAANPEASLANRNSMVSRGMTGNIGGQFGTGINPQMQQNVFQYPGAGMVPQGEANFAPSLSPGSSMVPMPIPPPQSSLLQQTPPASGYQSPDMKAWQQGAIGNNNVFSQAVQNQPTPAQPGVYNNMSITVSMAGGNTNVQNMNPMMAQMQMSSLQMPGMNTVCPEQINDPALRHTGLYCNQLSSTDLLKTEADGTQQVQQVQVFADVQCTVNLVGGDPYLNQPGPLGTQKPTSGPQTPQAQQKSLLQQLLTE

The nature of experiment [2]: VP16 transactivation inhibitors, counter-screen for SRC1 inhibitor project, cell-based, luminescence, high throughput (AID 588824; in the data active = inhibition above about 25%). The conditions noted are these: cell-based VP16 transactivation luciferase luminescence; at 3.6 µM; stronger effect = higher value.
Experiment [3] is described as follows: StAR promoter reporter inhibitors, counter-screen for LRH-1 inverse agonist project, cell-based, luminescence, high throughput (AID 651611; in the data active = inhibition above about 28%). The conditions noted are these: StAR promoter luciferase reporter counterscreen, at 3.6 µM, stronger effect = higher value. Background: The purpose of a counterscreen is to sort out artefacts and off-target activity.
For experiment [4], the target named is Nuclear receptor subfamily 5 group A member 2 (Homo sapiens) (UniProt O00482). As to the kind of experiment: LRH-1 (NR5A2) inverse agonists, retest, confirmation, cell-based, luminescence (AID 651613; in the data active = inhibition above about 42%;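 also: HEK293T cells co-transfected with LRH-1 and StAR promoter luciferase reporter; 0% = vehicle wells and 100% = parental cells lacking receptor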). The conditions noted are these: cell-based LRH-1 luciferase reporter, inverse agonism; at 3.6 µM; stronger effect = higher value.
Sequence of Nuclear receptor subfamily 5 group A member 2 (Homo sapiens) (O00482 whole entry, looked up): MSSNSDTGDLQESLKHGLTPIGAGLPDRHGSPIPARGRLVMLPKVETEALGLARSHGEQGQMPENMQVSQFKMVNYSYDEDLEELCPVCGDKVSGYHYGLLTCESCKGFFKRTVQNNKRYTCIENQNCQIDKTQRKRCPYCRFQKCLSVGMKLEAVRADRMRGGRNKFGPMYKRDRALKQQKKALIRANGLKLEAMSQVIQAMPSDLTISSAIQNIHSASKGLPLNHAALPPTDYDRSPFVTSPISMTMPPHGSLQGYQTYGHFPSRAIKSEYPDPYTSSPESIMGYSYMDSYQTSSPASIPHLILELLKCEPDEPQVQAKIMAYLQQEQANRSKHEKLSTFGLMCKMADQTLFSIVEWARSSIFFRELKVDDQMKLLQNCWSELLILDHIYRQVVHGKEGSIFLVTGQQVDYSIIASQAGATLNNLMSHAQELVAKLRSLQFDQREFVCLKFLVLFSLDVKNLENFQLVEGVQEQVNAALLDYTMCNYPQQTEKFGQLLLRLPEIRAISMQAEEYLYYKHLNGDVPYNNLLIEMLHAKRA
Experiment [5] addresses Steroidogenic factor 1 (Homo sapiens) (UniProt Q13285). As to the kind of experiment: SF1 (NR5A1) inverse agonists, counter-screen for LRH-1 inverse agonist project, cell-based, luminescence, high throughput (AID 651614; in the data active = inhibition above about 44%;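 also: cells cotransfected with StAR promoter reporter and SF1 expression vector; 0% = vehicle on cells with receptor and 100% = vehicle on cells lacking receptor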). Conditions: cell-based SF1 luciferase reporter, at 3.6 µM, stronger effect = higher value.
Experiment [6] in a line: VP16 transactivation reporter inhibitors, counter-screen for LRH-1 inverse agonist project, cell-based, luminescence, high throughput (AID 651615). The conditions noted are these: Gal4-VP16 luciferase reporter cells, at 3.6 µM, stronger effect = higher value.

Sequence of Steroidogenic factor 1 (Homo sapiens) (Q13285 whole entry, looked up, the tested form may be a part): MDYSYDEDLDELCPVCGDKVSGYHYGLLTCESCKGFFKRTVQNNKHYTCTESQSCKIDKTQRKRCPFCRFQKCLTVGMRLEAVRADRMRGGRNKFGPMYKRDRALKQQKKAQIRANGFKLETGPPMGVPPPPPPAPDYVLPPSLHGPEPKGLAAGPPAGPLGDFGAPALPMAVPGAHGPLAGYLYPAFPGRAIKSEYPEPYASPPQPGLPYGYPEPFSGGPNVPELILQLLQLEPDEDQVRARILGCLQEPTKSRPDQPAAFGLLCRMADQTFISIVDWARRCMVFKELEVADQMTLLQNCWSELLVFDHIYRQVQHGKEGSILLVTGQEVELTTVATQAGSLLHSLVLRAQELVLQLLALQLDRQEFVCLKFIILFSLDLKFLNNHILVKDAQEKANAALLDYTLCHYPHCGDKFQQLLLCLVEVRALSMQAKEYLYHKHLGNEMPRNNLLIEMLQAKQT

In the case of `CCC(C)(C)n1nnnc1CN1CCC(n2c(C)nc3cc(C(F)(F)F)ccc32)CC1`, the inhibition in experiment [1] is 17.3%; in experiment [2], -2.08%.

`COc1ccccc1-n1c(/C=C/c2ccccn2)nc2ccccc2c1=O`: the inhibition in experiment [3] is 16.9%; in experiment [4], 63.3% (active); in experiment [5], 53.7% (active); in experiment [6] it was 4.69%.

As to `CCOC(=O)c1c(C)n(CC(O)CN2CCOCC2)c2cc(Br)c(OC)cc12` (stereo unspecified), the inhibition was 22% in experiment [3], 57.1% (active) in experiment [4], 47.9% (active) in experiment [5] and -12.2% in experiment [6].

As for `C[C@H]1CCC[C@H](O)CCCCCc2cc(O)cc(O)c2C(=O)O1`, the results for the inhibition in experiment [1] and in experiment [2] were -4.86% and 15.5%, respectively.

For `CC1=C(O)C(=O)C=C2C1=CC=C1C2(C)CCC2(C)C3CC(C)(C(=O)O)CCC3(C)CCC12C` (stereo unspecified), the inhibition in experiment [3] was 91.6% (active); in experiment [4], 106% (active); in experiment [5], 96.7% (active); in experiment [6], 89.5% (active).

For `Cn1cc(NC(=O)CCl)cn1`, the inhibition is 41% (active) in experiment [3], 61.9% (active) in experiment [4], 61.2% (active) in experiment [5] and -18.7% in experiment [6].

As for `N#Cc1ccc(NC(=S)N2Cc3ccccc3-n3nncc3C2)cc1`, the inhibition is -5.3% in experiment [3], 56.4% (active) in experiment [4], 47.5% (active) in experiment [5] and 10.9% in experiment [6].

Regarding `c1ccc2c(c1)[IH]c1ccccc1-2`, the inhibition is 42.4% (active) in experiment [3], 78.5% (active) in experiment [4], 64.1% (active) in experiment [5] and 72.8% (active) in experiment [6].

For the compound `COC(=O)C12CCc3c(ccc4cc(OC)ccc34)C1=CC(=O)C2` (stereo unspecified), the inhibition in experiment [3] is 0.25%; in experiment [4], 12.9%; in experiment [5], 25.3%; in experiment [6], -1.27%.

For `CC(=O)c1cn(Cc2ccccc2C#N)c2ccccc12`, the inhibition in experiment [3] was 28.8% (active); in experiment [4], 57.2% (active); in experiment [5], 55.8% (active); in experiment [6] it was 55.5% (active).

For the compound `CCCCn1c(NC(=O)c2ccc(Br)o2)c(C(=O)OCC)c2nc3ccccc3nc21`, the inhibition in experiment [3] was 27.1%; in experiment [4] it was 27.8%; in experiment [5], 45.6% (active); in experiment [6] it was 7.64%.

For the compound `CC(C)(C)c1ccc(CSc2cnn(C(C)(C)C)c(=O)c2Cl)cc1`, the inhibition in experiment [1] is -34.9%; in experiment [2], 44.7% (active); in experiment [3], 28.1% (active); in experiment [4] it was 99.2% (active); in experiment [5], 63.8% (active); in experiment [6], 57.7% (active).

Consider `CCN(CC)C(=O)c1ccc(NC(=O)c2cccc(S(=O)(=O)N3CCN(Cc4ccccc4)CC3)c2)cc1`, for which the inhibition is -1.69% in experiment [1] and 20.8% in experiment [2].

With `CC(=O)O[C@H]1C(=O)[C@@]2(C)C([C@H](OC(=O)c3ccccc3)[C@]3(O)C[C@H](OC(=O)[C@H](O)[C@@H](NC(=O)Cc4ccccc4)c4ccccc4)C(C)=C1C3(C)C)[C@]1(OC(C)=O)CO[C@@H]1C[C@@H]2O` (stereo partly specified), the inhibition in experiment [3] is 50.1% (active); in experiment [4] it was 45.2% (active); in experiment [5] it was 54.9% (active); in experiment [6] it was 36.1% (active).

With `CCOC(=O)[C@]12Cc3cc(Cl)ccc3[C@H]1N(C1CCCCC1)C(=O)c1cc(OC)ccc12`, the inhibition is 87.5% (active) in experiment [3], 105% (active) in experiment [4], 93.1% (active) in experiment [5] and 87.7% (active) in experiment [6].

With `C=C1[C@@H](C)[C@H]2[C@H](Cc3ccccc3)NC(=O)[C@]23OC(=O)/C=C/[C@H](O)CCC[C@@H](C)C/C=C/[C@H]3[C@@H]1O`, the inhibition in experiment [3] is 52.7% (active); in experiment [4] it was 27.9%; in experiment [5] it was 44.3% (active); in experiment [6], 27%.

In the case of `CC(=O)OC(C)(C)/C=C/C(=O)C(C)(O)C1C(O)CC2(C)C3CC=C4C(CC(O)C(=O)C4(C)C)C3(C)C(=O)CC12C` (stereo unspecified), the inhibition was 66% (active) in experiment [3], 56.8% (active) in experiment [4], 59.2% (active) in experiment [5] and 59.7% (active) in experiment [6].

Turning to `COC(=O)C(C)Oc1cc(C)cc2oc(=O)c3c(c12)CCC3` (stereo unspecified), the inhibition in experiment [3] was 47.8% (active); in experiment [4] it was 76.3% (active); in experiment [5], 67.7% (active); in experiment [6] it was -163%.

For `CC[n+]1c(/C=C/C=C/c2ccc(N(C)C)cc2)sc2ccccc21`, the inhibition was 54% (active) in experiment [3], 104% (active) in experiment [4], 86.4% (active) in experiment [5] and 86.5% (active) in experiment [6].

With `CCOC(=O)[C@]12Cc3c(cc(OC)c(OC)c3OC)[C@H]1N(C1CCCCC1)C(=O)c1ccccc12`, the inhibition in experiment [3] was 45.9% (active); in experiment [4], 99.8% (active); in experiment [5] it was 46.2% (active); in experiment [6] it was 89.3% (active).

As for `CCOC(=O)[C@]12Cc3ccc(C)cc3[C@H]1N(C1CCCCC1)C(=O)c1ccccc12`, the inhibition in experiment [3] was 39.6% (active); in experiment [4], 98% (active); in experiment [5], 29.8%; in experiment [6], 84.1% (active).

Regarding `CC1=CC2OC3CC4OC(=O)C=CC=CC(=O)OCCC(C)C(O)C(=O)OCC2(CC1)C4(C)C31CO1` (stereo unspecified), the inhibition in experiment [3] is 96.6% (active); in experiment [4], 109% (active); in experiment [5], 98.2% (active); in experiment [6], 98.1% (active).

As to `CCN(CC)C(=O)COc1cc(C)cc2oc(=O)c3c(c12)CCCC3`, the inhibition in experiment [3] was 7.68%; in experiment [4], 63.6% (active); in experiment [5] it was 59% (active); in experiment [6], -18.9%.

For `CCOC(=O)[C@]12Cc3cc(Cl)ccc3[C@H]1N(CC(=O)OC)C(=O)c1ccccc12`, the inhibition in experiment [3] is 72.7% (active); in experiment [4] it was 94.3% (active); in experiment [5], 64.4% (active); in experiment [6], 81.1% (active).

Consider `CCOC(=O)[C@]12Cc3cc(OC)ccc3[C@H]1N(C1CCCCC1)C(=O)c1ccccc12`, for which the inhibition in experiment [3] is 49.6% (active); in experiment [4], 93.3% (active); in experiment [5], 42.2%; in experiment [6], 87.4% (active).
